TAG inh = inhibitors of triacylglycerol accumulation, primary screen, cell-based, uHTS, fluorescence, H9c2; H9c2 cells, Nile Red lipid (TAG) fluorescence; cells loaded with 200 µM oleic acid; inhibition, % at 12.5 µM; 230,000 compounds, 0.66% hits;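 active = pattern-corrected inhibition of lipid staining of at least 50% with the nuclear-stain viability signal not falling by more than 50%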
CHT allo act = CHT positive allosteric modulators, primary screen, cell-based, membrane potential dye, choline EC20 | 310,000 compounds, 0.49% hits | CHT-expressing cells; hits give high values; LV-AA mutant CHT in HEK293 cells | B-score at 10 µM | AID 488977, 2010;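 active = initial fluorescence not abnormally high and integrated response B-score, plate-corrected, over 3 SD above library mean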
Kir21 block = inhibitors of mouse Kir2.1 inward-rectifier potassium channel; Inward rectifier potassium channel 2 (Mus musculus), P35561; HEK293-Kir2.1, FluxOR thallium flux fluorescence; hits give low values; B-score at 10 µM; 310,000 compounds, 0.85% hits;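 active = fluorescence ratio B-score at or below minus 3 SD of library scores, with starting-brightness B-score within 2 SD, cut at about -4.2 in these data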;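 note: channel flux triggered by added potassium and thallium sulfate stimulus; B-score of peak minus minimum fluorescence over baseline after thallium stimulus; more negative B-score means stronger Kir2.1 block with less thallium influx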
Target sequence (P35561 whole entry, looked up): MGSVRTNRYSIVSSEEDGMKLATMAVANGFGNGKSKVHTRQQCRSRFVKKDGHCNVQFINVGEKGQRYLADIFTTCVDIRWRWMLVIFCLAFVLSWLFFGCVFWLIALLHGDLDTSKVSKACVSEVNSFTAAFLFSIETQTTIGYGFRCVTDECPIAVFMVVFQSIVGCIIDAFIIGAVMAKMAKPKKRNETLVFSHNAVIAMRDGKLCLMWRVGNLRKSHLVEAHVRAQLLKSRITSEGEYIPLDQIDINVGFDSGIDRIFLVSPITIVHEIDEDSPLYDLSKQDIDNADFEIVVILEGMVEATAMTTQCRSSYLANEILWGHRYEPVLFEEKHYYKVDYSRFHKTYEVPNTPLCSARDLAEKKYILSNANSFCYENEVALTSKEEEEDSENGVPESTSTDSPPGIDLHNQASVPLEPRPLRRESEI
CHT block = inhibitors of human choline transporter CHT | High affinity choline transporter 1 (Homo sapiens), Q9GZV3 | CHT-expressing cells, membrane potential dye, choline response; hits give low values | B-score at 10 µM | 310,000 compounds, 0.86% hits;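 active = B-score over 3 SD under the library average, and starting fluorescence ratio not unusually high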;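 note: choline stimulus applied at its EC90 after an EC20 pre-addition; B-score computed on integrated fluorescence ratio after choline addition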
CHT act confirm = CHT activators, confirmation, cell-based, membrane potential dye, duplicate. shares compounds with CHT allo act. CHT-expressing cells, membrane potential dye fluorescence (FDSS); % of choline EC20–EC90 response window; HEK293 expressing CHT LV-AA mutant; choline added at its EC20. activation, % at 10 µM. 2,500 compounds, 91% hits;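 active = primary screen active, with duplicate mean activation above negative control mean plus 3 SD, cut at about 11% in these data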
HEK293 MP dye = membrane potential response in parental HEK293 cells, counter-screen for CHT activator project, cell-based, membrane potential dye; shares compounds with CHT allo act; membrane potential dye fluorescence (FDSS); measured after EC20 choline addition; ratio readout change at 10 µM, hits read low; 2,500 compounds, 62% hits; AID 623908, 2012;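 active = duplicate-averaged ratio beyond 3 SD from buffer wells, up or down, though filed actives are nearly all decreases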
Of the large screens only hits and unclear results are named; the others gave an inactive call (follow-up assays come after a bar, where shown); ! = not active in a repeat. Most compounds without a hit are left out; they make up all but 2% or so of the library.

Cc1cc(C)c(C)c(S(=O)(=O)NCC(=O)O)c1C	none
COc1ccccc1-n1c(-c2ccccc2)c[n+]2c1CCc1ccccc1-2	CHT allo act 11!, Kir21 block -14 | CHT act confirm 32 | HEK293 MP dye inactive
CC[n+]1c(C)sc2cc(OC)ccc21	none | CHT act confirm 29 | HEK293 MP dye -62
O=C(CC(C(=O)O)c1ccccc1)Nc1ccccc1 (configuration not stated)	none (no result: TAG inh)
c1cncc(-c2nc(NCCCN3CCOCC3)c3c4c(sc3n2)CCC4)c1	CHT allo act 6.9 | CHT act confirm 24 | HEK293 MP dye -47
CC(C)CNC(=O)C1(C)CCCN1Cc1ccc(S(C)(=O)=O)cc1 (configuration not stated)	none (no result: CHT allo act, Kir21 block, CHT block)
O=C(Nc1ccc2c(c1)OCO2)c1ccc2sc([C@H]3C[C@H](O)[C@@H](CO)O3)nc2c1	none (no result: CHT allo act, Kir21 block, CHT block)
Cn1c(-c2ccc(F)cc2)cnc1NCc1ccc(C#N)cc1	none (no result: TAG inh)
CC(=O)c1ccc(OCC(O)CN2CCc3ccccc3C2)cc1 (configuration not stated)	none (no result: TAG inh)
CCOC(=O)N1CCN(c2nc(-c3cccs3)nc3ccccc23)CC1	CHT allo act 6.7 (no result: TAG inh) | CHT act confirm 30 | HEK293 MP dye inactive
Clc1cc(/C=N\NC2=NCCN2)cc(Cl)n1	none
CCc1ccc(Nc2n[n+](-c3ccccc3)c(-c3ccc(C(=O)O)cc3)s2)cc1	none
CSc1nccc(Oc2cccc(C#N)c2)n1	none (no result: TAG inh)
CC1(C)Cc2c(sc3c2C2=NCCN2C=N3)CS1	CHT allo act 9.49 | CHT act confirm 33.9 | HEK293 MP dye -62.1
NC(=O)c1ccccc1NC(=S)NC(=O)CCc1ccccc1	none (no result: TAG inh) | CHT act confirm inactive | HEK293 MP dye inactive
O=C(NCCCN=C1NS(=O)(=O)c2ccccc21)c1ccc(F)cc1	none
O=C(NCC1CCCO1)c1ccc(COc2ccccc2)o1 (configuration not stated)	none
COc1ccc(CNCCC(c2ccc(F)cc2)c2ccc(OC)cc2)cc1 (configuration not stated)	Kir21 block -8.9 (no result: TAG inh) | CHT act confirm inactive | HEK293 MP dye inactive
CCc1nc2c(OCc3ccc(F)cc3)cccn2c1N(C)C(=O)C(C)C	none (no result: CHT allo act, Kir21 block, CHT block)
O=C(O)/C=C/C(=O)Nc1ccc2c(c1)C(=O)c1ccccc1C2=O	none | CHT act confirm 28 | HEK293 MP dye -27
COc1ccc(OC)c2c(C)cc(N3CCN(C(=O)c4ccc(F)cc4)CC3)nc12	CHT allo act 6.5 | CHT act confirm 41 | HEK293 MP dye -69
Cc1oc(-c2ccc(Cl)cc2)nc1CN1CCC(C(=O)NCCCN2CCCC(C)C2)CC1 (configuration not stated)	none (no result: TAG inh) | CHT act confirm 54.8 | HEK293 MP dye -28
Cc1ccc(NC(=O)c2cc3ccccc3oc2=O)cc1S(=O)(=O)N(C)C	none (no result: TAG inh)
Cc1cc(=O)oc2cc(NC(=O)c3cc(F)ccc3F)ccc12	none (no result: CHT allo act, Kir21 block, CHT block)
COc1ccc(/C=N/NC(=O)c2ccncc2)cc1CN1CCN(c2ccc(F)cc2)CC1	none
COc1ccc(-c2cc(Cl)cc3c(=O)c4ccccc4n(C)c23)cc1F	CHT allo act 7.3 | CHT act confirm 26 | HEK293 MP dye inactive
Nc1nn(-c2ccccc2)c(N)c1N=Nc1ccccc1	none (no result: TAG inh)
CCCC(c1nnnn1CS(=O)(=O)c1ccc(C)cc1)N1CCN(c2ccccc2)CC1 (configuration not stated)	CHT allo act 7 | CHT act confirm 14 | HEK293 MP dye inactive
OC(C#CCCN1CCCCC1)(c1ccccc1)C1CCCCC1 (configuration not stated)	CHT allo act 7.48 | CHT act confirm 17.8 | HEK293 MP dye inactive
Cc1ccccc1NC(=O)CSc1nnc(C)c2ccccc12	none (no result: TAG inh)
COc1ccc(C(CCNCc2ccc(OC(C)C)cc2)c2ccccc2OC)cc1 (configuration not stated)	CHT allo act 6.7, Kir21 block -9.9 (no result: TAG inh) | CHT act confirm 14 | HEK293 MP dye inactive
COc1cccc(CNc2nc3ccccc3n2CCN2CCCCC2)c1	none (no result: TAG inh)

Compound activity from PubChem.
